D1 PAM: Potentiators of Human D1 Dopamine Receptor: qHTS | D(1A) dopamine receptor (Homo sapiens), P21728 | HEK293 TREx D1 cells, calcium flux, dopamine EC20 potentiation | potentiation, % at 10 µM | actives 0.036% (n = 360,000) | AID 504651, 2011; in the data active = potentiation above about 30%; also: 0% is about no effect
Target sequence (P21728 whole entry, looked up): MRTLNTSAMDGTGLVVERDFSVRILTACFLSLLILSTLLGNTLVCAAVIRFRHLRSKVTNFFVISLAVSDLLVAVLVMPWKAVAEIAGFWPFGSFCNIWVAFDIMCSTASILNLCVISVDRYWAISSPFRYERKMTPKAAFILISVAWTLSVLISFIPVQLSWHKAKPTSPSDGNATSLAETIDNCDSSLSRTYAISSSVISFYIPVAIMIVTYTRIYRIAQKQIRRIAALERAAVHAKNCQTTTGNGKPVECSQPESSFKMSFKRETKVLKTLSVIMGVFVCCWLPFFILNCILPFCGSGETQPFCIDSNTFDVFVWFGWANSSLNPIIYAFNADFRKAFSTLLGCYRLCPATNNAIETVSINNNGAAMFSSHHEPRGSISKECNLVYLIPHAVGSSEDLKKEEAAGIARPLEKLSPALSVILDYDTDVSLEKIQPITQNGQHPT
D1 antagonist: Antagonist of Human D 1 Dopamine Receptor: qHTS; D(1A) dopamine receptor (Homo sapiens), P21728; HEK293 TREx D1 cells, calcium flux, dopamine EC80; hits give low values; activity change, negative = inhibition, % at 10 µM; actives 3.2% (n = 360,000); AID 504652, 2011; in the data active = activity change below about -30%; also: % is scaled to controls: 0 for no effect and ±100 for the full control effect
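Calcium flux readout: force-coupled, inducible Hek293 Trex D1 line, cells induced overnight at 30 C with tetracycline, dye-loaded 30–90 min at RT. Antagonism scored against EC80 dopamine challenge given 180 s after compound.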
DRD3 antagonist: qHTS of D3 Dopamine Receptor Antagonist: qHTS | D3R cells, DiscoveRx beta-arrestin luminescence, antagonist mode; hits give low values | max response, negative = inhibition, % | actives 2.5% (n = 360,000) | AID 652054, 2013; in the data active = max response below about -50%; inconclusive = no clear call, values can overlap the other calls; also: % is scaled to controls: 0 for no effect and ±100 for the full control effect
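Cells expressing the human receptor were seeded at 1500 cells/well, incubated overnight at 37 degrees C in 5% CO2, then exposed to library compounds with dopamine controls for 90 minutes at 37 degrees C before luminescent detection.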
D1 ag: Allosteric Agonists of the Human D1 Dopamine Receptor: qHTS; HEK293 T-REx D1 cells, calcium flux, agonist mode; activation, % at 2 µM; actives 1% (n = 360,000); AID 504660, 2011; in the data active = activation above about 30%; also: 0% is about no effect
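Inducible HEK293 T-REx D1 cells, force-coupled to calcium signalling, were plated at 4000 cells/well with tetracycline and held overnight at 30 C. After no-wash calcium dye loading, compound-evoked calcium rise over 180 s flagged agonists.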
DRD3 agonist: qHTS of D3 Dopamine Receptor Agonist: qHTS; D3R DiscoveRx beta-arrestin cells, luminescence, 90 min; max activation, %; D(3) dopamine receptor (Homo sapiens), P35462; AID 652048, 2013; actives 0.58% (n = 410,000); in the data active = max activation above about 30%; also: 0% is about no effect
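Agonist-mode cell screen: cells plated at 1500/well and incubated overnight at 37 °C, then exposed to library compounds for 90 min at 37 °C. Detection reagent was added for 30–60 min at room temperature, and luminescence was read.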
Active calls of the source: *; ? = inconclusive; · = no result shown. Only some compounds are listed: those with a hit (about 6.1% of all), similar ones and a draw of the others.

SMILES | D1 PAM | D1 antagonist | DRD3 antagonist | D1 ag | DRD3 agonist
CCc1ccc(NC(=O)CSc2cn(CC(=O)N3CCOCC3)c3ccccc23)cc1 | -6 | -19 | · | 1 | 8
Cc1ccc(-c2c[n+](CC(=O)Nc3cc(=O)n(C)c(=O)n3C)c3n2CCC3)cc1 | -6 | -6 | -10 | 2 | -2
Nc1ncnc2c1ncn2[C@@H]1O[C@H](CNC(=O)[C@@H]2CCCN2S(=O)(=O)c2ccc(F)cc2)[C@@H](O)[C@H]1O | · | · | 0 | · | 37*
O=C1C(=C(c2ccccc2)c2ccccc2)Nc2ccccc21 | -12 | -7 | -14 | 36* | -5
CN(CC(=O)Nc1ccc(F)c(F)c1)S(=O)(=O)c1cccc2cccnc12 | -6 | 9 | 13 | 2 | -12
O=C(O)C(c1ccccc1)N1C(=O)/C(=C\c2ccc(-c3ccc(Br)cc3)o2)SC1=S (stereo not given) | 27 | 68 | 26 | 66* | -4
CCC(CO)Oc1cc(NCc2ccc(F)cc2)c2ncn(C(C)C)c2c1 (stereo not given) | · | · | 0 | · | 8
COc1cc2c(cc1OC)C(COc1cccc(C(F)(F)F)c1)NCC2 (stereo not given) | -7 | 3 | ? | 32* | -9
COc1ccc(OC)c(C2C(C(=O)c3sc(C)nc3C)=C(O)C(=O)N2CCN2CCOCC2)c1 (stereo not given) | 3 | 4 | -56* | 1 | -9
O=C(Nc1cccc(OCc2cc(=O)n3c4c(sc3n2)CCCC4)c1)c1ccc(F)cc1 | -6 | -31* | · | -1 | -3
Cc1ccc(NC(=O)CN(C)C(=O)c2ccccc2OCc2c(C)noc2C)cc1 | -2 | -5 | -12 | -1 | -9
COc1ccccc1NC(=O)COC(=O)Cn1c(C)csc1=O | · | · | 0 | · | -12
O=C1CCC[C@@H]2C[C@@]3(C[C@@H]4CCN1[C@H]24)Nc1cc(Cl)ccc1NC3=NC1CCCCC1 | · | · | -78* | · | -40
COc1ccccc1N1CCN(S(=O)(=O)c2cn(C)c(=O)n(C)c2=O)CC1 | -13 | -36* | -6 | 0 | 4
COc1ccc(OC)c(NC(=O)CNC(=O)Cn2c(C)cc3ccccc3c2=O)c1 | -3 | -1 | 9 | 1 | -5
CC1CC(C)CN(S(=O)(=O)c2cccc(C(=O)N3CCN(c4ccc(F)cc4)CC3)c2)C1 (stereo not given) | 6 | -2 | -12 | 5 | -5
Cc1cc(NC(=O)Nc2cc(Cl)ccc2C)no1 | 0 | -10 | 3 | 35* | -2
O=C(Nc1nnc(-c2cccs2)o1)c1cccc(F)c1 | · | · | 1 | · | -7
NC(=O)NC(CC(=O)NCCc1ccc(S(N)(=O)=O)cc1)c1ccc(Cl)cc1 (stereo not given) | -1 | -3 | 4 | 0 | -1
CO/N=C(\Cn1ncc(N2CCCC2)c(Cl)c1=O)c1ccc(Cl)cc1 | -3 | -46* | 0 | 4 | 5
COC(=O)c1ccccc1NC(=O)N1CCC(n2c(C)nc3cccnc32)CC1 | 2 | -7 | · | 7 | 3
COc1ccc(CCNC(=O)Cn2nc(C)c3c(C)n(-c4ccc(C)cc4)nc3c2=O)c(OC)c1 | -2 | -43* | · | 2 | -7
Cc1cccc(-c2nc(S(=O)(=O)c3ccc(Cl)cc3)c(N3CCCCCC3)o2)c1 | 6 | 17 | · | 1 | 6
CCOC(=O)C1(CCOc2ccccc2)CCN(Cc2ccc(-n3cccn3)cc2)CC1 | 3 | -10 | -71* | 14 | 1
c1ccc(CN2CCC3(CCCc4ccccc43)CC2)cc1 | -6 | -49* | -105* | 1 | -91
SMILES | D1 PAM | D1 antagonist | DRD3 antagonist | D1 ag | DRD3 agonist
CC(C)c1ccc(CNc2c([N+](=O)[O-])c(=O)oc3ccccc23)cc1 | -3 | -34* | -28 | 27 | -10
COc1ccccc1C(=O)NNC(=S)NC(=O)c1ccco1 | -1 | -7 | -21 | 50* | -15
COC(=O)[C@@]12C[C@@H](CC(=O)N3CCCC3)C(=O)N(CCc3ccc(OC)c(OC)c3)C1=CCC(C)(C)C2 | · | · | 5 | · | 0
CN(C)/N=C/C=C1\CCC/C(=C\c2ccc(F)c(F)c2)C1=O | -4 | · | -5 | 0 | -2
O=C(CCl)Nc1cc(S(=O)(=O)N2CCCCCC2)ccc1Cl | -1 | -9 | -2 | 2 | 0
CC(=O)Oc1ccc(C(=O)Cc2ccc3ccccc3n2)c(O)c1C | -2 | 0 | -6 | 32* | 0
C=CCn1c(C)c(/C=C/c2cc[n+](C)cc2)c2ccccc21 | 4 | 4 | -8 | 11 | 3
COc1ccc2c3c(c(=O)oc2c1)C1O[C@](CCCCN2C(=O)c4ccccc4C2=O)(Cc2cc(OC)c(OC)cc21)O3 | -1 | 8 | · | 2 | ·
CCCCNCC1C(Oc2ccc(Cl)cc2)C(=O)N1c1ccccc1C (stereo not given) | 1 | -6 | ? | 4 | -25
CNC(=O)CSc1nnc(-c2cnccn2)n1C | 5 | -15 | -2 | 1 | -1
CCCCC[C@H](C)N1C[C@H](COCc2ccccc2)Oc2cc(N3CCC[C@H]3CO)ccc2S1(=O)=O | · | · | 10 | · | 2
CSc1ccc(S(=O)(=O)NCCOc2ccccc2C)cc1 | -7 | -31* | -9 | 9 | -11
O=C(NCCS(=O)(=O)NCc1ccccc1Cl)c1ccc2c(c1)OCO2 | -13 | -35* | 7 | 0 | 0
O=C1C(CN2CCCC2)CCCC1CN1CCCC1 (stereo not given) | · | · | -17 | · | -9
COCCN1CCCC(CNCc2cn(C)nc2-c2ccc(Oc3ccccc3)cc2)C1 (stereo not given) | 1 | 0 | -21 | 13 | -2
O=C(Nc1ccc(Cl)cn1)c1cccnc1 | -5 | 4 | -51* | -3 | 3
O=C(NNC(=O)C1COc2ccccc2O1)c1ccccc1O (stereo not given) | -6 | 2 | 8 | 5 | 32*
COc1ccccc1OCC(=O)NCCS(=O)(=O)N1CCN(c2ccccc2OC)CC1 | -4 | 3 | · | -3 | 1
NC(=O)c1nsc(C(=O)N(c2ccc(Cl)cc2)C(C(=O)NCC2CCCO2)c2cccs2)c1N (stereo not given) | -5 | -33* | 2 | 2 | -2
Cc1cccc(NC(=O)Nc2cnccn2)c1C | -1 | -2 | -1 | 7 | -2
S=C(NC1CCCC1)N1CCN(c2ccc(Cl)cc2)CC1 | -5 | -46* | -7 | 5 | 0
COC(=O)c1cn[nH]c1NC(=S)Nc1ccc(Cl)c(Cl)c1 | 0 | -26 | 2 | 4 | 23

Compound activity (PubChem)
